A selection: hits, their analogues and other compounds. The true share with any hit is near 1.3%.
HTR5A ag: counter-screen for OPRM1-OPRD1 agonists: human HTR5A agonism; P47898; HTR5A agonist assay, luminescence, cell-based; activation, % at 9.3 µM; actives 0.61% (n = 340,000); AID 504692; in the data active means activation mostly above about 9.5%, no sharp cut-off; inactive means mostly below about 7.6%;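 further: 0% = cells with vehicle only and 100% = reference agonist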
Target sequence (P47898 whole entry, looked up): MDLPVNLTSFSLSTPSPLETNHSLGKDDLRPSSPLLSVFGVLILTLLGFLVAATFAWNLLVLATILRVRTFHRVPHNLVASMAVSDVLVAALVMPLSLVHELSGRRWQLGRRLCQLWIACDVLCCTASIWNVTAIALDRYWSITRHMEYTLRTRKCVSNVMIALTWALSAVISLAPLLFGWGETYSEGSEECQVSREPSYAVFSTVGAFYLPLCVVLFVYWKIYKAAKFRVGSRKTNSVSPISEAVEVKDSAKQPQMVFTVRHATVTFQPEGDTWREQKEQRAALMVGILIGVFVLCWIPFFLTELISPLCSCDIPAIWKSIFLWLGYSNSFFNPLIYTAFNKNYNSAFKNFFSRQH
OPRM1-OPRD1 inv: inverse agonists of human mu-delta opioid receptor heterodimerization | P35372+P41143 | cell-based MOR-DOR heterodimer luminescence, inverse agonism | inhibition, % at 9.3 µM | actives 0.21% (n = 340,000) | AID 504357; in the data active means inhibition above about 22%, passing the limit was not always enough;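 further: 0% = cells with DMSO and 100% = wells without cells with DMSO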
CR mimetic SO: lowers age-related superoxide in aged yeast cells | actives 0.18% (n = 330,000) | AID 2690 | superoxide response (% of plate mean), % at 10 µM | S. cerevisiae aged cells, superoxide DHE fluorescence; stronger effect = lower value;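 active means superoxide response under a set limit, about three screen SD below normal, cut at about 65% in these data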;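 further: yeast aged for seven days with compound at 30 °C before DHE staining; 100% = average MFI of all compound-treated wells on the plate with controls excluded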
PvdQ acylase: P. aeruginosa PvdQ acylase inhibition; purified PvdQ acylase, fluorescence plate reader; inhibition, % at 10 µM; actives 0.063% (n = 340,000); in the data active means inhibition above about 30%, passing the limit was not always enough;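 further: 0% = vehicle neutral wells and 100% = reference inhibitor wells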
HTR5A inv ag: counter-screen for OPRM1-OPRD1 inverse agonists: human HTR5A inverse agonism | P47898 | HTR5A cell line, luminescence | inhibition, % at 9.3 µM | actives 0.083% (n = 340,000) | AID 504634; in the data active means inhibition mostly above about 23%, no sharp cut-off; inactive means mostly below about 18%;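 further: 0% = cells with DMSO and 100% = no-cell wells with DMSO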
MOR-DOR ag: OPRM1-OPRD1 heterodimerization agonism; AID 504326; actives 0.3% (n = 340,000); cells, luminescence; P35372+P41143; activation, % at 9.3 µM; in the data active means activation above about 18%;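 further: 0% = vehicle-treated cells and 100% = reference agonist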
Active calls of the source: *; nt = no result given.

SMILES	HTR5A ag	OPRM1-OPRD1 inv	CR mimetic SO	PvdQ acylase	HTR5A inv ag	MOR-DOR ag
CCCc1nc(C)cc(N2CCN(c3ccccc3)CC2)n1	9.6*	8	102	-15	-34	-2
Cn1ncc2c(=S)nc(Cl)[nH]c21	0	8	nt	9	0	-2
Cc1cc(-c2nnc(SCC(=O)Nc3ccc(C(F)(F)F)cc3)n2C)no1	5	4	113	0	-13	-1
O=C(O)CC1(CC(=O)Nc2ccc(C(F)(F)F)cc2)CCCC1	9.5*	5	117	-15	-36	-1
CCOc1ccc(S(=O)(=O)NC2CCCC2)cc1	3	-2	93	-4	16	0
CC(C)CNC(=O)COC(=O)c1c2c(nc3ccccc13)/C(=C\c1cccs1)CC2	1	-104	nt	-14	-2	21*
Cc1cc(C)c(S(=O)(=O)c2ccccc2Cl)c(=O)[nH]1	-2	11	102	11	6	-2
S=c1nc2ccccc2c2nc(-c3ccccc3)[nH]n12	9.2*	5	108	11	-6	-1
CCn1c(SCC(=O)Nc2cc(C)on2)nc2sc3c(c2c1=O)CCCC3	21*	-151	99	-15	-28	26*
Cc1sc2ncnc(N3CCC(C(=O)N4CC(C)SC4=Nc4ccc(Cl)cc4)CC3)c2c1C (stereo unspecified)	5	1	nt	-11	9	0
NS(=O)(=O)c1ccc(CCNC(=O)C(=O)NCC2OCCN2S(=O)(=O)c2ccc(Cl)cc2)cc1 (stereo unspecified)	-6	-7	89	-10	-33	1
COc1cc(C2N(C)C(=O)c3ccccc3N2C)ccc1O (stereo unspecified)	9.5*	19	97	-23	-35	-4
Cc1ccc(S(=O)(=O)CCC(=O)OCC(=O)c2ccc(C)c(C)c2)cc1	2	10	99	-13	-29	-2
CSc1ccccc1C(=O)NCC(c1ccco1)N(C)C (stereo unspecified)	8	5	100	-19	-24	-1
Cc1ccc(NC2=C/C(=N\S(=O)(=O)c3cccs3)c3ccccc3C2=O)c(C)c1	-3	-112	99	-3	8	22*
CC(CN1CCC(n2nccc2NC(=O)CCCc2ccccc2)CC1)c1ccccc1 (stereo unspecified)	0	1	92	-9	13	0
CSCCC(NC(=O)COc1ccccc1)C(=O)NCC1COc2ccccc2O1 (stereo unspecified)	5	2	107	3	3	0
Cc1ccccc1N(CC(=O)NCCSc1ccccn1)S(=O)(=O)c1ccccc1	2	18	95	-2	-5	-4
CC(=O)Nc1ccc(S(=O)(=O)Nc2nc3ccccc3nc2Nc2ccccc2)cc1	5	5	106	-9	-13	-1
COc1ccc(NC(=O)CC2C(=O)N(c3ccc(Cl)cc3)C(=S)N2NC(=O)c2cccc(F)c2)cc1 (stereo unspecified)	0	-1	105	-13	-6	0
COc1ccc(-c2n(CC(=O)OC3CC(C)CCC3C(C)C)c3ccccc3[n+]2C)cc1 (stereo unspecified)	3	2	nt	-11	-7	0
O=C(NC(Cc1ccccc1)C(=O)O)/C(=C/c1ccccc1)NC(=O)c1ccco1 (stereo unspecified)	2	5	100	-16	-6	-1
O=C(CN1C(=O)C2C3CC(C(Br)C3Br)C2C1=O)Nc1ccc(C(=O)O)cc1 (stereo unspecified)	2	14	54*	-8	-5	-3
CC1CCN(C(=O)COC(=O)c2cc([N+](=O)[O-])ccc2N2CCOCC2)CC1	12*	2	113	10	-33	0
CC(CNS(=O)(=O)c1ccc2c(c1)CC(=O)N2C)c1ccccc1 (stereo unspecified)	1	8	101	1	-12	-2
SMILES	HTR5A ag	OPRM1-OPRD1 inv	CR mimetic SO	PvdQ acylase	HTR5A inv ag	MOR-DOR ag
CCOc1cc(NC(=O)c2cccs2)c(OCC)cc1NC(=O)CCC(=O)NCC1CCCO1 (stereo unspecified)	nt	nt	103	-2	nt	nt
Cc1cccc(N2C(=O)c3ccccc3C2=O)n1	1	14	81	-9	-2	-3
O=C(CN1C(=O)NC(c2ccccc2)(c2ccccc2)C1=O)NCc1ccco1	2	11	89	-4	-7	-2
CCOc1ccc(C(=O)Nc2cccc([N+](=O)[O-])c2)cc1Br	9.2*	-19	105	-7	-22	4
OC(CN1CCN(c2cccc(Cl)c2)CC1)c1ccccc1 (stereo unspecified)	13*	-30	83	3	-49	5
O=C(CCCC(=O)c1ccccc1)NCc1ccccc1	2	7	97	-8	-9	-2
C=CC(C)(O)CCCC(C)CCCC(C)CCCC(C)C (stereo unspecified)	0	7	95	-12	-1	-1
CC(C)C[C@H](NC(=O)c1nc[nH]c1C(=O)NC1CCN(C(=O)OC(C)(C)C)CC1)C(=O)OCc1ccccc1	12*	-95	103	-2	-38	17
Cc1ccc2oc(=O)c3cnn(CC(=O)NC4CCC(C)CC4)c3c2c1 (stereo unspecified)	-3	1	92	-3	-8	0
CC(C)NC(=O)c1ccc(-n2nc(C(F)(F)F)c3c2CCCC3)cc1	13*	8	91	-15	-49	-2
COc1ccccc1CC(=O)N1CCN(S(=O)(=O)c2ccccc2)CC1	13*	5	105	-2	21	-1
COc1ccc(CCNS(=O)(=O)c2ccc(Br)cc2)cc1OC	-5	-2	104	8	9	0
O=C(NC(Cc1ccccc1)C(=O)NC1CC1)OCc1ccccc1 (stereo unspecified)	12*	-7	92	8	27	1
N/C(CC(=O)Nc1ccc(F)c(Cl)c1)=N\OC(=O)c1cccs1	13*	-64	104	-11	-3	13
Oc1cccc(C(O)CNCc2ccc(OCc3ccc(Cl)cc3Cl)cc2)c1 (stereo unspecified)	12*	-59	86	5	-36	10
COc1ccc(CN(CCN(C)C)c2ccccn2)cc1	8	15	99	3	-30	-3
Cc1cccc(N(C)C(=O)CN(C)S(=O)(=O)c2ccc3c(c2)c(=O)n(C)c(=O)n3C)c1	12*	12	102	-17	-4	-2
CN(CC(=O)N(CCO)Cc1ccccc1)S(=O)(=O)c1ccc2c(c1)c(=O)n(C)c(=O)n2C	2	17	106	-2	12	-3
Cc1cc(-n2c(SCC(=O)NCc3cccs3)nc3n[nH]c(C)c3c2=N)ccc1Cl	12*	-12	113	-4	-23	2
O=C(Nc1ccc(Cl)c(-c2nc3ccccc3[nH]2)c1)c1ccc2c(c1)OCO2	-3	-6	87	-4	7	1
Cc1ccc(/C=C/C(=O)Nc2cc(S(=O)(=O)N3CCOCC3)ccc2N2CCOCC2)cc1	8	10	62*	-9	-21	-2
Cc1ccccc1OCCc1c(C)[nH]c(=S)[nH]c1=O	12*	22	92	-4	-3	-5

Source: PubChem BioAssay
